Measurements taken from PMC5540273 (PLoS ONE, 2017).

Key:
Details in all cases: concentration: 1 μM, replicates: in singlicate; n = 1
[1] = system: RPS6KA4(Kin.Dom.1-N-terminal)
[2] = system: RPS6KA4(Kin.Dom.2-C-terminal)
[3] = system: RPS6KA5(Kin.Dom.1-N-terminal)
[4] = system: RPS6KA5(Kin.Dom.2-C-terminal)
[5] = system: T1, RSK1(Kin.Dom.1-N-terminal)
T1 construct: gene RPS6KA1

[6] = system: T2, RSK1(Kin.Dom.2-C-terminal)
T2 construct: gene RPS6KA1

[7] = system: T3, RSK2(Kin.Dom.1-N-terminal)
T3 construct: gene RPS6KA3

[8] = system: T4, RSK2(Kin.Dom.2-C-terminal)
T4 construct: gene RPS6KA3

[9] = system: T5, RSK3(Kin.Dom.1-N-terminal)
T5 construct: gene RPS6KA2

[10] = system: T6, RSK3(Kin.Dom.2-C-terminal)
T6 construct: gene RPS6KA2

[11] = system: T7, RSK4(Kin.Dom.1-N-terminal)
T7 construct: gene RPS6KA6

[12] = system: T8, RSK4(Kin.Dom.2-C-terminal)
T8 construct: gene RPS6KA6

S6K1 = system: S6K1
SBK1 = system: SBK1
SGK2 = system: SGK2
SGK3 = system: SGK3
SGK = system: SGK
SIK2 = system: SIK2
SIK = system: SIK
SLK = system: SLK
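Also: KINOMEscan kinase panel screen.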

Cn1cc(-c2ccc3c(c2)CCN3C(=O)Cc2cccc(F)c2)c2c(N)ncnc21 [GSK2603358]
%Inh [1]: 7%
%Inh [2]: 0%
%Inh [3]: 35%
%Inh [4]: 0%
%Inh [5]: 20%
%Inh [6]: 3%
%Inh [7]: 0%
%Inh [8]: 0%
%Inh [9]: 20%
%Inh [10]: 0%
%Inh [11]: 0%
%Inh [12]: 43%
%Inh (S6K1): 12%
%Inh (SBK1): 30%
%Inh (SGK2): 18%
%Inh (SGK3): 2%
%Inh (SGK): 0%
%Inh (SIK2): 0%
%Inh (SIK): 4%
%Inh (SLK): 55%

Cc1cccc(NC(=O)Nc2ccc(Oc3ncnc4ccn(C)c34)cc2)c1
%Inh [1]: 0%
%Inh [2]: 0%
%Inh [3]: 0%
%Inh [4]: 0%
%Inh [5]: 0%
%Inh [6]: 0%
%Inh [7]: 0%
%Inh [8]: 2%
%Inh [9]: 0%
%Inh [10]: 0%
%Inh [11]: 0%
%Inh [12]: 0%
%Inh (S6K1): 0%
%Inh (SBK1): 0%
%Inh (SGK2): 0%
%Inh (SGK3): 0%
%Inh (SGK): 0%
%Inh (SIK2): 7%
%Inh (SIK): 10%
%Inh (SLK): 0%

Cl.c1ccc(-c2ccc3c(Nc4ccc5[nH]ncc5c4)ccnc3c2)nc1 [GW440137]
%Inh [1]: 0%
%Inh [2]: 0%
%Inh [3]: 2%
%Inh [4]: 34%
%Inh [5]: 20%
%Inh [6]: 6%
%Inh [7]: 0%
%Inh [8]: 0%
%Inh [9]: 6%
%Inh [10]: 0%
%Inh [11]: 0%
%Inh [12]: 0%
%Inh (S6K1): 0%
%Inh (SBK1): 0%
%Inh (SGK2): 0%
%Inh (SGK3): 21%
%Inh (SGK): 58%
%Inh (SIK2): 0%
%Inh (SIK): 0%
%Inh (SLK): 31%

FC(F)(F)c1ccc(/C=C/c2cncnc2Nc2ccc3[nH]c(Cc4ccccc4)nc3c2)cc1 [GW709199]
%Inh [1]: 25%
%Inh [2]: 0%
%Inh [3]: 0%
%Inh [4]: 6%
%Inh [5]: 3%
%Inh [6]: 0%
%Inh [7]: 11%
%Inh [8]: 48%
%Inh [9]: 13%
%Inh [10]: 0%
%Inh [11]: 0%
%Inh [12]: 0%
%Inh (S6K1): 0%
%Inh (SBK1): 0%
%Inh (SGK2): 0%
%Inh (SGK3): 0%
%Inh (SGK): 0%
%Inh (SIK2): 4%
%Inh (SIK): 20%
%Inh (SLK): 5%

Nc1ncnc2c1nc(-c1ccccc1)n2-c1ccccc1 [SKF-97293]
%Inh [1]: 9%
%Inh [2]: 10%
%Inh [3]: 16%
%Inh [4]: 11%
%Inh [5]: 19%
%Inh [6]: 0%
%Inh [7]: 40%
%Inh [8]: 27%
%Inh [9]: 18%
%Inh [10]: 0%
%Inh [11]: 36%
%Inh [12]: 0%
%Inh (S6K1): 29%
%Inh (SBK1): 53%
%Inh (SGK2): 0%
%Inh (SGK3): 16%
%Inh (SGK): 23%
%Inh (SIK2): 0%
%Inh (SIK): 8%
%Inh (SLK): 0%

CC(C)c1nc(-c2cccc(NS(=O)(=O)c3c(F)cccc3F)c2F)c(-c2ccnc(Nc3ccc(N4CCOCC4)nc3)n2)s1 [GSK2008607]
%Inh [1]: 0%
%Inh [2]: 0%
%Inh [3]: 2%
%Inh [4]: 0%
%Inh [5]: 100%
%Inh [6]: 12%
%Inh [7]: 41%
%Inh [8]: 0%
%Inh [9]: 45%
%Inh [10]: 0%
%Inh [11]: 10%
%Inh [12]: 39%
%Inh (S6K1): 82%
%Inh (SBK1): 40%
%Inh (SGK2): 9%
%Inh (SGK3): 28%
%Inh (SGK): 40%
%Inh (SIK2): 91.3%
%Inh (SIK): 99.5%
%Inh (SLK): 97%
